# Reference: paper PMC7862700, “An all-to-all approach to the identification of sequence-specific readers for epigenetic DNA modifications on cytosine”
# Key:
# Assay in all cases: DAPPL (digital affinity profiling via proximity ligation, sequencing); 10 mM Tris-HCl pH 7.5, 50 mM NaCl, 1 mM DTT, 4% glycerol, room temperature, 30 min; GST-TFs on glutathione beads, 16-mer random dsDNA library, 0.1% formaldehyde crosslink after washing; high values mean tight binding
# Details in all cases: protein: recombinant; tags: N-terminal GST; dsDNA, one strand shown
# ELK1 = target: T1, ELK1 (Homo sapiens, UniProt P19419 1-428)
# T1 sequence: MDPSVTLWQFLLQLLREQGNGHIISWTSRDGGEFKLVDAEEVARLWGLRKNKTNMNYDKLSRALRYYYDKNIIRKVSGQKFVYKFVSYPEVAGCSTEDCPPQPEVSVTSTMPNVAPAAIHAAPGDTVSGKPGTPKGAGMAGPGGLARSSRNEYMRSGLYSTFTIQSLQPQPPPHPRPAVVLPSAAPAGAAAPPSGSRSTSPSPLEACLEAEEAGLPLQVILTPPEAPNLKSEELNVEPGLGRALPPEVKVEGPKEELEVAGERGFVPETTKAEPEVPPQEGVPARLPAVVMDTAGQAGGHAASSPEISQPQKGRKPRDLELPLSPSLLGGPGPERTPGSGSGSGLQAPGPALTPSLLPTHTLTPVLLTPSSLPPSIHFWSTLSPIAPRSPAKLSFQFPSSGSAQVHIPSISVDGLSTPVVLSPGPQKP
# In short: (§1)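 Sequencing on an Illumina NextSeq500 followed washing, crosslinking with 0.1% formaldehyde, proximity ligation (BsaI/T4 ligase, 1 h, 37 °C) and PCR amplification of pools that had been incubated for 30 min at room temperature with 200 nmole of a random double-stranded 16-mer DNA library in Tris/NaCl/DTT/glycerol buffer. Each pool held DNA-barcoded human transcription factors, expressed in yeast as GST fusions and captured on glutathione beads, plus a tag-only sample. Binding signal is a hexamer's read frequency for a factor divided by its frequency in the tag-only sample.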
# GABPA = target: T2, GABPA (Homo sapiens, UniProt Q06546 1-454)
# T2 sequence: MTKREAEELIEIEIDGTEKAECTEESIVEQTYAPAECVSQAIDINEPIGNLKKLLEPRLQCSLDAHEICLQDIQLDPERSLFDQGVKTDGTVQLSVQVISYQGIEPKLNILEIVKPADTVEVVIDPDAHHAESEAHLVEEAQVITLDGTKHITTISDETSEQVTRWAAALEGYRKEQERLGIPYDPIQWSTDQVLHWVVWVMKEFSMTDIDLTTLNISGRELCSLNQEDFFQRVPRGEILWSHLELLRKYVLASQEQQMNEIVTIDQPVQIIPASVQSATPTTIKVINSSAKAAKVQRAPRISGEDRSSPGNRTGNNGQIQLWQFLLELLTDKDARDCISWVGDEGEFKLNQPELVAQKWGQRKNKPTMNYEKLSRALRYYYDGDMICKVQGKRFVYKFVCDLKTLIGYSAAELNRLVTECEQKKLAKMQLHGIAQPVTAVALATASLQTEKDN
# In short: as §1
# ERG = target: T3, ERG (Homo sapiens, UniProt P11308 1-479)
# T3 sequence: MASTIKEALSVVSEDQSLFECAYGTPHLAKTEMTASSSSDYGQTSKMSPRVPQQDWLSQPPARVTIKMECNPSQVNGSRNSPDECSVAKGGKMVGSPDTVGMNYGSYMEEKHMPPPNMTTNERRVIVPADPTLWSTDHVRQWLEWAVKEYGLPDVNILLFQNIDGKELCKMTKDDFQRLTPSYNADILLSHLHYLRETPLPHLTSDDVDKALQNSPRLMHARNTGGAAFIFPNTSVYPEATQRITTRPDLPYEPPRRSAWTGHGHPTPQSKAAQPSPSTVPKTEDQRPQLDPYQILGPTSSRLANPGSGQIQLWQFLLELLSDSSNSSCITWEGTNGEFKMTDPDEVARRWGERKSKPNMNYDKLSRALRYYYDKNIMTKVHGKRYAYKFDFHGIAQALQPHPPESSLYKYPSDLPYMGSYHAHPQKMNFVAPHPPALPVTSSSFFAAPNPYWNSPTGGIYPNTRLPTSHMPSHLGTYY
# In short: as §1
# ELF1 = ELF1 (Homo sapiens, UniProt P32519 1-619)
# ELF1, sequence (P32519 whole entry): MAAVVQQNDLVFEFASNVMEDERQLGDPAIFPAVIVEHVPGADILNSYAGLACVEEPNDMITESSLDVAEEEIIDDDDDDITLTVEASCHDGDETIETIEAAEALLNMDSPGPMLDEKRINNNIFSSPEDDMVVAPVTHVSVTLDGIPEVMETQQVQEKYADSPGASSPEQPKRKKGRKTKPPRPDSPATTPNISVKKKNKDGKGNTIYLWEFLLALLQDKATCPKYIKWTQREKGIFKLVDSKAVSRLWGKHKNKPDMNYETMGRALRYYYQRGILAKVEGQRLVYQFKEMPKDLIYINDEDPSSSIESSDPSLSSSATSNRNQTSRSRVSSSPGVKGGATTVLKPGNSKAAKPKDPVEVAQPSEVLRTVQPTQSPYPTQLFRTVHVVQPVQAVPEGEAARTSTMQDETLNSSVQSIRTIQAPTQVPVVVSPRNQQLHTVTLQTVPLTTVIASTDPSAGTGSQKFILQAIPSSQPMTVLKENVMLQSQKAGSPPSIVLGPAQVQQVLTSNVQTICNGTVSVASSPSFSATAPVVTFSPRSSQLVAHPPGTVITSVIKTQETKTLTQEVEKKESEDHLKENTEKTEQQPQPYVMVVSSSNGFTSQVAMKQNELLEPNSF
# In short: as §1
# EHF = target: T4, EHF (Homo sapiens, UniProt Q9NZC4 1-300)
# T4 sequence: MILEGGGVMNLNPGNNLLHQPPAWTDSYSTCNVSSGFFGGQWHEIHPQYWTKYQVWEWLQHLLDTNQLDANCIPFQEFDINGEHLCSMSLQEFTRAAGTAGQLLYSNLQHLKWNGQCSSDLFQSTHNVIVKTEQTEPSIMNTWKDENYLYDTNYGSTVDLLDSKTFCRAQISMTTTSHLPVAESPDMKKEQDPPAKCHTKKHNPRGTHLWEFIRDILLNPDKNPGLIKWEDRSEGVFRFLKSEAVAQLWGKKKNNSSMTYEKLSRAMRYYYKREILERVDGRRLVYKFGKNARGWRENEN
# In short: as §1
# SPIB = SPIB (Homo sapiens, UniProt Q01892 1-262)
# SPIB, sequence (Q01892 whole entry): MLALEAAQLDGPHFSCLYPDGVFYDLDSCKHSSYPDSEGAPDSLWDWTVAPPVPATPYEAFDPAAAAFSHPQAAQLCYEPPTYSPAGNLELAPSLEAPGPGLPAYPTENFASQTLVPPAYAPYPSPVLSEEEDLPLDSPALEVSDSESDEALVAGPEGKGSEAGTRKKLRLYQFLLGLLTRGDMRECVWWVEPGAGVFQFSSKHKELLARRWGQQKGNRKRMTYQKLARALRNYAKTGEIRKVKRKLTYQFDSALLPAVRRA
# In short: as §1
# FEV = target: T5, FEV (Homo sapiens, UniProt Q99581 1-238)
# T5 sequence: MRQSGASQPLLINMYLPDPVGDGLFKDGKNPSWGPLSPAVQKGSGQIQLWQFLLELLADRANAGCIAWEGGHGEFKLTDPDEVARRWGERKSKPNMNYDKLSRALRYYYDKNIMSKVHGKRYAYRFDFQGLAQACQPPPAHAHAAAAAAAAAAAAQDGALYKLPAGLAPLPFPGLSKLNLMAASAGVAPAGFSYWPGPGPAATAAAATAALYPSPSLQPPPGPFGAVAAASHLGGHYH
# In short: as §1
# ETV5 = ETV5 (Homo sapiens, UniProt P41161 1-510)
# ETV5, sequence (P41161 whole entry): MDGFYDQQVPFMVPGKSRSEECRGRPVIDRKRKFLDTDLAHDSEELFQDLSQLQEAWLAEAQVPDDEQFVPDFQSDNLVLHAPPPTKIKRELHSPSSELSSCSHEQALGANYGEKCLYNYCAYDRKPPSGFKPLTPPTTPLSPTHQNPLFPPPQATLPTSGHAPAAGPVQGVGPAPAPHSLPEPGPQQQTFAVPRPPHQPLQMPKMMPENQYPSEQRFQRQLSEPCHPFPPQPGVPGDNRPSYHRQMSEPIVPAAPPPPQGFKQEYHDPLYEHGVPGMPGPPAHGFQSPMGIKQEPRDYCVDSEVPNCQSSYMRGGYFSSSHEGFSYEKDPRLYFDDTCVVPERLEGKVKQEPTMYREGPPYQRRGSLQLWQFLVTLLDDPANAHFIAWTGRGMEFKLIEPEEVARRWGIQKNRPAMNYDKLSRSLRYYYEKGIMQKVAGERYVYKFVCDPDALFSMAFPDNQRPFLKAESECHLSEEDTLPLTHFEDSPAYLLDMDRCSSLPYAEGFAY
# In short: as §1
# ELF4 = ELF4 (Homo sapiens, UniProt Q99607 1-663)
# ELF4, sequence (Q99607 whole entry): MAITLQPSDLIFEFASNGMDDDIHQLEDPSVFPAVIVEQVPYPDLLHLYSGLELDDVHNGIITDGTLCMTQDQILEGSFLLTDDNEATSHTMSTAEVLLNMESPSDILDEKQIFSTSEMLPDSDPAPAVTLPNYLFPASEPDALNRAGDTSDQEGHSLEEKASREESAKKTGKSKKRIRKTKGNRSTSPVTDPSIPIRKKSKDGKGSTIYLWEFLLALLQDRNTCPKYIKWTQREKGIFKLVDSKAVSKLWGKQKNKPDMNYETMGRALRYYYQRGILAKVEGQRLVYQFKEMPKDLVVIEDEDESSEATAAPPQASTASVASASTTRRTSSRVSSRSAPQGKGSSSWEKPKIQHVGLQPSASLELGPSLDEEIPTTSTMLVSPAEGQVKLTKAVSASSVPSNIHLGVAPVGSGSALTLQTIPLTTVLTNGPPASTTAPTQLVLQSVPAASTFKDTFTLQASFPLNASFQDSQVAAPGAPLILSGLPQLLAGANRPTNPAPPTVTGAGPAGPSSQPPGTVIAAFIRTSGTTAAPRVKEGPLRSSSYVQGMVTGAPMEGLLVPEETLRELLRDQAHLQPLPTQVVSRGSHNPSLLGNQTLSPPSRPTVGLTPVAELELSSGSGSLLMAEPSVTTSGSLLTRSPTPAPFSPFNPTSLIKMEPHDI
# In short: as §1
# ELK4 = target: T6, ELK4 (Homo sapiens, UniProt P28324-2 1-405)
# T6 sequence: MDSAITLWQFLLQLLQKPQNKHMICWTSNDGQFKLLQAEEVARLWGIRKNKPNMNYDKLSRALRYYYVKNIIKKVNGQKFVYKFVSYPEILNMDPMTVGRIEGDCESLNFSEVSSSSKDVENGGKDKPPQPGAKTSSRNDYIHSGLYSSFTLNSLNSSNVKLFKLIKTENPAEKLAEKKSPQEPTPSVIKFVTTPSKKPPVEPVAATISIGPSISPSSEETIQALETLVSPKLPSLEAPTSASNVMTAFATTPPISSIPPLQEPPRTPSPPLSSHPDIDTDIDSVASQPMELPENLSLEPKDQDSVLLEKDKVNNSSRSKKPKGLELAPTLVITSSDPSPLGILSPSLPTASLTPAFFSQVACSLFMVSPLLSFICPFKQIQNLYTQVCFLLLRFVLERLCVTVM
# In short: as §1
# ELF3 = target: T7, ELF3 (Homo sapiens, UniProt P78545 1-371)
# T7 sequence: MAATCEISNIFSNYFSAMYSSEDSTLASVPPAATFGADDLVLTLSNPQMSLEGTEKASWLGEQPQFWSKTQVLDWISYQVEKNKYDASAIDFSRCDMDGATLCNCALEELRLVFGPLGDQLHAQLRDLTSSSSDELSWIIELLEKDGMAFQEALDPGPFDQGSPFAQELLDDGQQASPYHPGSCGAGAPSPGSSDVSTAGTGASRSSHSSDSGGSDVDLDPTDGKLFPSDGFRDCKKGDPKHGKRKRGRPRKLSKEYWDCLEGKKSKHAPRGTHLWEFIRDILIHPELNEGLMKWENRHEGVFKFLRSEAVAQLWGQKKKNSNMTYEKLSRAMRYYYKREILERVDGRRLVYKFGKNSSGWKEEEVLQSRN
# In short: as §1
# ETV1 = ETV1 (Homo sapiens, UniProt P50549 1-477)
# ETV1, sequence (P50549 whole entry): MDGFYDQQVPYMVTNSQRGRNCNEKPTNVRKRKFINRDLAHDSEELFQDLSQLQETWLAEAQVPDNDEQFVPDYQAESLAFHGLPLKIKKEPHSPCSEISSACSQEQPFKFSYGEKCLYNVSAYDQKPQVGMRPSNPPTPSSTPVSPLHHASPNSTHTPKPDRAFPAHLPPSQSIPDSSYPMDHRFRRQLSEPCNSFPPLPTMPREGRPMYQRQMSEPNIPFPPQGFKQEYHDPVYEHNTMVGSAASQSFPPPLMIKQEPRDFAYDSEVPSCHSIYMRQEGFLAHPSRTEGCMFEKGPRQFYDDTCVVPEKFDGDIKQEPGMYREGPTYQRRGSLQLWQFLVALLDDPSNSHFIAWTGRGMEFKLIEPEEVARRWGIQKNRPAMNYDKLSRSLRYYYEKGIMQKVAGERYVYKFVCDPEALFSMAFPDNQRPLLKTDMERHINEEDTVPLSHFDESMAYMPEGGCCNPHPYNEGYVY
# In short: as §1
# ERF = target: T8, ERF (Homo sapiens, UniProt P50548 1-548)
# T8 sequence: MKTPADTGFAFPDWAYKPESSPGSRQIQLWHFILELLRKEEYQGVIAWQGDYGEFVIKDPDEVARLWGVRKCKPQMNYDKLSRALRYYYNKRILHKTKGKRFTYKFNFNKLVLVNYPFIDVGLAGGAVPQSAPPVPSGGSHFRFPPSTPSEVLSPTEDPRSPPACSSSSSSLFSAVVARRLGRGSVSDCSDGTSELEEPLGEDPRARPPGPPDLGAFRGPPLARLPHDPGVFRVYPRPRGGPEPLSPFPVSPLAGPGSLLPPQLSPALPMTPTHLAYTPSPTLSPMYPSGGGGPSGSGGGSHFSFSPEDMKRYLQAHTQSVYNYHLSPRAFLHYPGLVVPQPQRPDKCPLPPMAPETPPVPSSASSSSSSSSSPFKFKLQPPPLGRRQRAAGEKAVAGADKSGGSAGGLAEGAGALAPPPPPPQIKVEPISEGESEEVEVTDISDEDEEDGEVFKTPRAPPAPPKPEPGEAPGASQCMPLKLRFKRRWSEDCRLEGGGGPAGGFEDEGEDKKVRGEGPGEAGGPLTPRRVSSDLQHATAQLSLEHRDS
# In short: as §1
# ETV3L = target: T9, ETV3L (Homo sapiens, UniProt Q6ZN32 1-361)
# T9 sequence: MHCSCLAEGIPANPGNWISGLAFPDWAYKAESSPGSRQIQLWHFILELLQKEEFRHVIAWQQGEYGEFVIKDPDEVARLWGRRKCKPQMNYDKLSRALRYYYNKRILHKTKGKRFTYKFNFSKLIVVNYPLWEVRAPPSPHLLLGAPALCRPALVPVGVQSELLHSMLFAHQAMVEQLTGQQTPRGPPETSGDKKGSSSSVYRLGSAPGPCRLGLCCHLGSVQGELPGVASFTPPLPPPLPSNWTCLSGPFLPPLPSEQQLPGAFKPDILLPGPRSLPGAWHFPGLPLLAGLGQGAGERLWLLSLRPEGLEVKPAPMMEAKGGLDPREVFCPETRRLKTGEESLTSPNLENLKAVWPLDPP
# In short: as §1
# ETS2 = target: T10, ETS2 (Homo sapiens, UniProt P15036 1-469)
# T10 sequence: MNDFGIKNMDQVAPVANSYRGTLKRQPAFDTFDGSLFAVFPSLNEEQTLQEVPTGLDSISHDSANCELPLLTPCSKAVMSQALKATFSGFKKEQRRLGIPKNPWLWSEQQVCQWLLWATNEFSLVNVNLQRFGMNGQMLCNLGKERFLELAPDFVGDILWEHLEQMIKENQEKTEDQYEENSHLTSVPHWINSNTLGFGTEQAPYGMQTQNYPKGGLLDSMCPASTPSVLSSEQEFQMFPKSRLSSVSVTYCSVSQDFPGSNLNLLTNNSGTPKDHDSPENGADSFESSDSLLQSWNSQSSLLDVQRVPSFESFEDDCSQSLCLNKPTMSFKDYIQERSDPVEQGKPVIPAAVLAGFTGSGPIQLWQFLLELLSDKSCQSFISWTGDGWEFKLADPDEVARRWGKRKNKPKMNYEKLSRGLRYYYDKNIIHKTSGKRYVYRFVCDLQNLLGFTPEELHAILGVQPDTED
# In short: as §1
# SPDEF = target: T11, SPDEF (Homo sapiens, UniProt O95238 1-335)
# T11 sequence: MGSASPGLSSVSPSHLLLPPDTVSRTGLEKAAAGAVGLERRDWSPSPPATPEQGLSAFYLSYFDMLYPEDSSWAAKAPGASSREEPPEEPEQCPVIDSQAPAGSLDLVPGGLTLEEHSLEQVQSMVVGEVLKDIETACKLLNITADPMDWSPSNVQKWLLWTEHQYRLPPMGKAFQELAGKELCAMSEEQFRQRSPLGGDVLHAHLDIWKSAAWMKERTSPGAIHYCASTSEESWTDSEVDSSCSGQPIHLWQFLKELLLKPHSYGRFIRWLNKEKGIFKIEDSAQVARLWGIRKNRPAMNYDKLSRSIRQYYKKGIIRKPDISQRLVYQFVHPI
# In short: as §1
# ETV7 = target: T12, ETV7 (Homo sapiens, UniProt Q9Y603 1-341)
# T12 sequence: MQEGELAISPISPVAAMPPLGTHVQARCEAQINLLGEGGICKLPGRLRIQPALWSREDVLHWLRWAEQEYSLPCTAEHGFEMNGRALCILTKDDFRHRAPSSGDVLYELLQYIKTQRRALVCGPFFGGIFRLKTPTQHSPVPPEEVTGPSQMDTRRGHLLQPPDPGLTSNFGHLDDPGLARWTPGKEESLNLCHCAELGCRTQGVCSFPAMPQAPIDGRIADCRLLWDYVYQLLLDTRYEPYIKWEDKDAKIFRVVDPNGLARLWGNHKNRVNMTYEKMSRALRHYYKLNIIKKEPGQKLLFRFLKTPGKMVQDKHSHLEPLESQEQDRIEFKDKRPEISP
# In short: as §1
# ETV3 = target: T13, ETV3 (Homo sapiens, UniProt P41162-2 1-143)
# T13 sequence: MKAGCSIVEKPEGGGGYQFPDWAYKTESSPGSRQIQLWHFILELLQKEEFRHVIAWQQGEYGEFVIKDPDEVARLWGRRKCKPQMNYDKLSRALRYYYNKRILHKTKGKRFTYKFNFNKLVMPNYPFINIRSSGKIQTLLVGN
# In short: as §1
# ETV6 = ETV6 (Homo sapiens, UniProt P41212 1-452)
# ETV6, sequence (P41212 whole entry): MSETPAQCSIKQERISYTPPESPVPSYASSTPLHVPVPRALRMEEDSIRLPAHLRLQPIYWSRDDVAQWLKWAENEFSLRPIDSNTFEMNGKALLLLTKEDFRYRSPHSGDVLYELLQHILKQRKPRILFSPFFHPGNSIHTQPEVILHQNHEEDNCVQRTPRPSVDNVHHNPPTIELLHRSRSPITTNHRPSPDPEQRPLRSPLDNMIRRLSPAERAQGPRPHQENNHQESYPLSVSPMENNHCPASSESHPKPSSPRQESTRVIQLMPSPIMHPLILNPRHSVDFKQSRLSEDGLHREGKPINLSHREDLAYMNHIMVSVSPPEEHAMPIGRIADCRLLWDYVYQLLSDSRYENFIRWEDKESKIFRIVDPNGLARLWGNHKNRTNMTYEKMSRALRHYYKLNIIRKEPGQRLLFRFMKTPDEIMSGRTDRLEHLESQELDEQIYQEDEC
# In short: as §1
sequence,measurement,setting,value
ATAATG,binding signal,ELK1,"1.1 fold enrichment (6-mer frequency, TF over GST control)"
same,binding signal,GABPA,"1.06 fold enrichment (6-mer frequency, TF over GST control)"
same,binding signal,ERG,"1.03 fold enrichment (6-mer frequency, TF over GST control)"
same,binding signal,ELF1,"1.11 fold enrichment (6-mer frequency, TF over GST control)"
same,binding signal,EHF,"1.14 fold enrichment (6-mer frequency, TF over GST control)"
same,binding signal,SPIB,"1.19 fold enrichment (6-mer frequency, TF over GST control)"
same,binding signal,FEV,"1.08 fold enrichment (6-mer frequency, TF over GST control)"
same,binding signal,ETV5,"1.09 fold enrichment (6-mer frequency, TF over GST control)"
same,binding signal,ELF4,"1.06 fold enrichment (6-mer frequency, TF over GST control)"
same,binding signal,ELK4,"1.16 fold enrichment (6-mer frequency, TF over GST control)"
same,binding signal,ELF3,"1.03 fold enrichment (6-mer frequency, TF over GST control)"
same,binding signal,ETV1,"1.16 fold enrichment (6-mer frequency, TF over GST control)"
same,binding signal,ERF,"1.09 fold enrichment (6-mer frequency, TF over GST control)"
same,binding signal,ETV3L,"1.2 fold enrichment (6-mer frequency, TF over GST control)"
same,binding signal,ETS2,"1.14 fold enrichment (6-mer frequency, TF over GST control)"
same,binding signal,SPDEF,"1.06 fold enrichment (6-mer frequency, TF over GST control)"
same,binding signal,ETV7,"1.01 fold enrichment (6-mer frequency, TF over GST control)"
same,binding signal,ETV3,"1.09 fold enrichment (6-mer frequency, TF over GST control)"
same,binding signal,ETV6,"1.09 fold enrichment (6-mer frequency, TF over GST control)"
